This passage reports AC50 and outcome results from PubChem BioAssay (EPA / NIEHS).

Activity calls are given as the source filed them. Rule for the calls: active = hit-call score of the fitted dose curve at least 0.9, where 1 is the maximum; inactive = score below 0.9.

This test has as its system SRY-box transcription factor 2 (SOX2) Protein Expression, Deisenroth Lab, SOX2 (gene 6657). As to the kind of experiment: CCTE_Deisenroth_DEVTOX-GLR_Pluri_SOX2: CCTE's DevTox GLR-Pluri Assay Evaluation of SRY-box transcription factor 2 (SOX2) Protein Expression, Deisenroth Lab (AID 2284428). The procedure: CCTE_Deisenroth_DEVTOX-GLR_Pluri assay is a cell-based, multiplex-readout assay that uses RUES2-GLR, a human pluripotent cell line, with measurements taken at 48 hours after chemical dosing in a 384-well microplateCCTE_Deisenroth_DEVTOX-GLR_Pluri_SOX2 is 1 of 4 assay components calculated from the CCTE_Deisenroth_DEVTOX-GLR_Pluri assay and it measures an the percentage of cells in an pluripotent state. Using a type of inducible fluorescent protein reporter, gain-of-signal activity can be used to understand changes in gene expression with fluorescent microscopy. The percentage of SOX2+ cells are determined by calculating the number of SOX2+ cells divided by the cell count. To generalize the intended target to other relatable targets, this assay component is annotated to the transcription factor intended target family, where the subfamily is SRY-related HMG-box.Data from the assay component CCTE_Deisenroth_DEVTOX-GLR_Pluri_SOX2 was analyzed as 1 assay endpoint. The endpoint is the percent change in the SOX2+ cell population relative to the 0.2% DMSO control in the CCTE_Deisenroth_DEVTOX-GLR_Pluri assay. Furthermore, this assay endpoint can be referred to as a primary readout, because this assay has produced multiple assay endpoints where this one serves as a measure of […].
All assay protocols are aligned to the DevTox GLR-Endo assay workflow. Cells are seeded into 384-well microplates for 24 hours prior to initiating differentiation in defined media for a total duration of 48 hours. A total of two chemical exposures are administered in 24-hour intervals during the 48-hour differentiation period. At the assay termination point, cells are fixed and stained with a fluorescent dye demarcating the nucleus. High-content imaging is used to acquire brightfield and fluorescent channel images across 5 fields per well. Cell identification and mean biomarker fluorescence intensities are calculated with image analysis software to determine the total cell counts for viability assessment and the biomarker expression frequency for each lineage-dependent assay. A typical experimental design tests a 10-point concentration series (1 nM - 200 uM) for 28 compounds in single technical replicate. Assay plate controls include non-differentiated pluripotent cells (baseline control), lineage-specific differentiated cells (differentiation control), and DMSO solvent exposed differentiated cells (solvent control). Experiments typically comprise a minimum of four experimental replicates (n=4).
With `O=C(c1ccc(F)cc1)C1CCN(CCn2c(=O)[nH]c3ccccc3c2=O)CC1`, the AC50 is 19.8 µM (active).
Take `CC1=C(/C=C/C(C)=C/C=C/C(C)=C\C(=O)O)C(C)(C)CCC1`: the concentration at half-maximal activity (AC50) is 1.78 µM (active).
Regarding `Cc1nc(Nc2ncc(C(=O)Nc3c(C)cccc3Cl)s2)cc(N2CCN(CCO)CC2)n1`, the half-maximal activity concentration (AC50) is 0.621 µM (active).
Same read-out and setting: under `CCCCCN=C(N)N/N=C/c1c[nH]c2ccc(OC)cc12` stands 7.76 µM (active).
With `COc1cc2c(Nc3ccc(Br)cc3F)ncnc2cc1OCC1CCN(C)CC1`, the result was inactive.
Same read-out and setting: under `COc1cc2ncnc(Nc3ccc(F)c(Cl)c3)c2cc1OCCCN1CCOCC1` stands “inactive”.
As for `Nc1cccc2c1CN(C1CCC(=O)NC1=O)C2=O` (centres undefined), the concentration at half-maximal activity (AC50) is 0.0287 µM (active).
For `CN1CCN2c3ccccc3Cc3ccccc3C2C1` (centres undefined), the AC50 is 24.3 µM (active).
Turning to `O=C1Cc2cc(CCN3CCN(c4nsc5ccccc45)CC3)c(Cl)cc2N1`, the concentration at half-maximal activity (AC50) is 4.27 µM (active).
Take `CNC(=O)c1cc(Oc2ccc(NC(=O)Nc3ccc(Cl)c(C(F)(F)F)c3)cc2)ccn1`: the AC50 was 29.3 µM (active).
Take `Cc1ccc(NC(=O)c2ccc(CN3CCN(C)CC3)cc2)cc1Nc1nccc(-c2cccnc2)n1`: the AC50 was 15.7 µM (active).
On to `Cc1nc2sccn2c(=O)c1CCN1CCC(=C(c2ccc(F)cc2)c2ccc(F)cc2)CC1`, for which the half-maximal activity concentration (AC50) is 16.9 µM (active).
Take `O=c1[nH]c(=O)n([C@H]2C[C@H](O)[C@@H](CO)O2)cc1Br`: the AC50 was 3.42 µM (active).
Turning to `CCN(CC)CCNC(=O)c1c(C)[nH]c(/C=C2\C(=O)Nc3ccc(F)cc32)c1C`, the AC50 was 0.432 µM (active).

By AC50 is commonly meant the concentration giving half of the maximal activity seen.
